An excerpt weighted towards active compounds, which were near 0.77% of everything screened.
NS1 inh = influenza NS1 inhibition. Potency, µM (titrated, usually from 46.1 µM). actives 0.4% (n = 270,000). AID 2326; calls by dose curve; further: actives are rising curves; nearly all actives have a fitted effect of over 50% in size
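OD600 was taken as the measure of yeast growth restored by compound in an NS1-expressing S. cerevisiae strain. Cells had been washed out of glucose medium and diluted 1:100 into galactose -URA medium, pH 6.0.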
Tb PYK inh = T. brucei pyruvate kinase inhibition; Q57TT1; TbPYK enzyme, Kinase-Glo Plus ATP luminescence, 45 min; Potency, µM (doses to about 76.8 µM), usual class: inhibitors; actives 0.12% (n = 410,000); further: nearly all actives have a fitted effect of over 50% in size
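Luminescent Kinase-Glo Plus end-point after 45 min room-temperature reaction of T. brucei pyruvate kinase started with 130 uM ADP (final). Buffer TEA 50 mM pH 7.2 with KCl, MgCl2, BSA, Tween-20; titration-based qHTS with fitted concentration-effect curves.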
RE007 growth inh = less growth of the S. pombe RE007 Vpr strain; S. pombe RE007 Vpr strain, BacTiter-Glo ATP luminescence, 24 h; Potency, µM (series often up to 92.2 µM), actives largely listed as inhibitors; actives 0.21% (n = 360,000); active means well fitted falling curve with a large enough effect; inconclusive means small, poorly fitted or top-dose-only effect; inactive means no such curve, though single readings can be large or run the other way; further: nearly all actives have a fitted effect of over 50% in size
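Fission yeast RE007 carrying one integrated HIV-1 vpr copy, seeded at OD 0.01 in PMG+AL medium with 23 nL pinned compound. Grown 24 h at 30 degrees; viability read by BacTiter-Glo luminescence after 5 min.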
LmPK inhibitor = blocks Leishmania mexicana pyruvate kinase activity | Q27686 | purified LmPK, Kinase-Glo ATP luminescence, 1 h | Potency, µM (highest dose often 57.5 µM), usual class: inhibitors | actives 0.37% (n = 290,000) | AID 1721
Target sequence (Q27686 whole entry, looked up): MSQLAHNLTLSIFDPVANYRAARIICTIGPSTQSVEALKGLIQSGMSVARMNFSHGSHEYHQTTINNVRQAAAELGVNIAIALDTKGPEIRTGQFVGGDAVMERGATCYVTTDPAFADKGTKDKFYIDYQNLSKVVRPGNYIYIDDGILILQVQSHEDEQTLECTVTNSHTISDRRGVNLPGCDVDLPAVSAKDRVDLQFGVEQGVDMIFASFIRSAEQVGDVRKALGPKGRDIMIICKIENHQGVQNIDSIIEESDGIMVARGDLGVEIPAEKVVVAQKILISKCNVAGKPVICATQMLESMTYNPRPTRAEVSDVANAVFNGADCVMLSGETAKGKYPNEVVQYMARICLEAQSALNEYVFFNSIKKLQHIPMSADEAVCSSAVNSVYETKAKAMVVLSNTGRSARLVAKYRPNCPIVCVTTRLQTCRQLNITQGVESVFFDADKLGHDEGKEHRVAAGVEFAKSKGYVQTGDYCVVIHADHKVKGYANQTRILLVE
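Screened at intermediate enzyme activity to detect both inhibitors and activators: LmPK at 0.1 nM, with a 0.5 nM enzyme column as activation reference. PEP 0.5 mM, ADP 0.1 mM; ATP detected by luminescence after 1 h.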
Numbers stand for hits; - = inactive; ? = inconclusive; . = not tested or not shown; [ ] = remark or other dose. Unless noted, the call rests on the fitted dose curve; in most records, active means well fitted curve in the direction sought with a large enough effect; inconclusive means small, poorly fitted or top-dose-only effect, or another doubt; inactive means no such curve, though single readings can be large; an effect the other way counts as inactive or inconclusive.

SMILES	NS1 inh	Tb PYK inh	RE007 growth inh	LmPK inhibitor
N/C(=N\OC(=O)c1ccc2c(c1)OCO2)c1ccncc1	-	-	-	25.1µM
CN(C)CCCn1cnc2cc(Cl)c(Cl)cc21	-	.	.	.
Cc1[nH]n(-c2ccccc2)c(=O)c1C(c1ccc(O)c([N+](=O)[O-])c1)c1c(C)[nH]n(-c2ccccc2)c1=O	.	-	-	.
CC(=O)Oc1ccc(N2C(=O)C3C4C=CC(CO)(O4)C3C2=O)cc1 (stereo not drawn)	-	?	7.94µM	-
CC(C)=C1C2C=CC1C1C(=O)N(c3ccc4c(c3)OCO4)C(=O)C21 (stereo not drawn)	-	-	32µM	-
O=C1CC2OCC=C3CN4CC[C@]56c7ccccc7N1C5C2[C@H]3C[C@H]46 (stereo partly drawn)	.	-	.	.
CC(NNC(=O)c1ccccc1)c1ccccc1 (stereo not drawn)	.	-	.	.
COc1ccc(-c2cc(-c3ccc(OC)c(OC)c3)n[nH]2)c(O)c1	-	-	-	-
COc1cc(/C=C(\C#N)c2nc3ccccc3[nH]2)ccc1OCc1cccc(C(F)(F)F)c1	.	-	.	.
O=C(N/N=C\c1ccc(Br)o1)C1COc2ccccc2O1 (stereo not drawn)	-	-	-	-
COc1ccc(N2C(=O)C3CCCN3C2c2ccccc2OC)cc1 (stereo not drawn)	-	-	-	-
Cc1ccc2nc(NC(=O)c3ccc(Br)o3)sc2c1	-	-	-	-
S=c1[nH]nc(Cc2ccc(Cl)cc2)n1-c1ccc2c(c1)OCCO2	-	2.8µM	-	?
Cc1c(Cl)cccc1NC(=O)c1cc(-c2ccc(O)cc2)on1	-	.	.	.
Cc1cccc(NC2=C(NC(=O)c3ccccc3)C(=O)c3ccccc3C2=O)c1	-	16µM	-	3.5µM
Cc1ccc2nc(-c3ccc(N)cc3)sc2c1	-	-	-	?
CCCOc1ccc(NC(=O)CC2C(=O)N(c3ccc(Cl)cc3)C(=O)N2CCc2ccncc2)cc1 (stereo not drawn)	.	-	.	.
CCCCn1c(S(=O)(=O)O)nc2ccccc21	-	-	-	-
O=C1Nc2ccccc2/C1=C/c1ccc([N+](=O)[O-])cc1	-	-	-	-
CCCC(=O)O[C@]1(C(=O)COC(=O)CC)[C@@H](C)C[C@H]2[C@@H]3CCC4=CC(=O)C=C[C@@]4(C)[C@@]3(F)[C@H](O)C[C@@]21C	.	-	.	.
O=C(/C=C/C(Cl)(Cl)Cl)Nc1ccc(Cl)cc1	.	-	?	.
N#Cc1cc(N2CCCCC2)c([N+](=O)[O-])cc1C#N	-	-	-	-
CCOC(=O)c1c(N2C(=O)C=CC2=O)sc(C)c1C	-	25.1µM	12.6µM	?
Cc1cccc(NCCC(=O)c2ccc([N+](=O)[O-])cc2)c1C	-	-	35.5µM	-
O=C(O)/C=C/C(=O)Nc1ccc(Oc2ncnc3cc(Cl)ccc23)nc1	-	-	31.6µM	-
SMILES	NS1 inh	Tb PYK inh	RE007 growth inh	LmPK inhibitor
Cc1cccc(C)c1Nc1n[nH]c(=S)s1	.	12.6µM	-	.
COCCn1c(=O)c(-c2cc(F)cc(F)c2)nc2cnc(Oc3cccc(Cl)c3)nc21	.	-	.	.
C/C(=N/NC(=O)c1ccccn1)c1ccco1	-	?	-	14.1µM
COc1ccc(/C=N/Nc2nc(NCc3ccco3)nc(Nc3ccc(OC)cc3)n2)cc1	?	-	-	-
CCSC1(SCC)N=C(N)C2(C#N)C(c3ccc(OC)c(OC)c3OC)C12C#N (stereo not drawn)	-	-	5.62µM	-
CCc1cccc(NC(=O)CSC2=NS(=O)(=O)c3ccccc32)c1	-	?	-	16µM
Cc1cc(C(=O)Nc2ccc(OCc3ccccc3)cc2)c(C)o1	-	-	?	7.9µM
CC1CCN(C(=O)c2ccc(N(C)S(C)(=O)=O)cc2)CC1	-	-	-	-
COc1ccc(C2N(c3ccc(OC)cc3)C(=O)C3CCCN32)cc1 (stereo not drawn)	-	-	-	-
S=C(Nc1ccc(Cl)cc1)c1nc2ccccc2[nH]1	-	-	6.31µM	-
C(=Cc1c[nH]c2ccccc12)c1ccc2ccccc2n1	.	-	?	.
CCCCCC(=O)N(O)C1CC(=O)N(c2ccccc2)C1=O (stereo not drawn)	-	-	10µM	-
COc1cccc2c1[C@H](CO)N1[C@H](C#N)[C@@H]3C[C@H](C(=O)O)[C@@H]([C@@H]1C2)N3C	-	.	.	.
CN(C)c1ccc(/C=C/c2ccc3ccccc3n2)cc1	-	?	?	?
COc1ccc(-c2n[nH]c(=S)n2-c2ccc3c(c2)OCCO3)cc1	-	?	-	?
Cc1ccc(N)cc1O	.	-	-	.
COc1ccccc1-n1c(-c2cn(C)nc2C)n[nH]c1=S	-	?	-	22µM
O=C1c2ccccc2C(=O)C1c1ccc2ccccc2n1	-[9.22 µM]	-	-	14.1µM
CCC(=O)OCOc1ccc(/C=C2/CCC(CN(C)C)C2=O)cc1 (stereo not drawn)	.	-	8.9µM	.
NC(=O)CS(=O)C[C@H](N)C(=O)O (stereo partly drawn)	-	.	.	.
COc1ccc(C(=O)c2coc3c2C(=O)C(=O)c2ccccc2-3)cc1	-	-	39.8µM	-
NC(=O)/C=C/C(=O)Nc1ccc(Cl)cc1	.	-	11.2µM	-
Cc1scc(-c2n[nH]c(=S)n2C(C)c2ccccc2)c1C (stereo not drawn)	-	2.24µM	.	12.6µM
Cc1ccc(-c2nc3cc(Cl)ccc3o2)cc1	-	-	-	?
Cc1ccc(NC(=O)c2cc(N3C(=O)C=CC3=O)ccc2Cl)cc1C	-	?	10µM	-
SMILES	NS1 inh	Tb PYK inh	RE007 growth inh	LmPK inhibitor
COc1cccc2nc3cc(C)c(C)cc3nc12	-	?	2.82µM	12.6µM
CCOc1ccc(C(=O)NC2CCN(C(=S)NCc3ccco3)CC2)cc1	-	-	-	-
C=CCNC(=O)N1CCc2nc(CCCC)c3c(c2C1)CO[C@@H](C)C3	.	.	.	-[11.5 µM]
COc1ccc(N2Cc3ccccc3C2=O)cc1	-	-	?	14µM
NCCCc1ccc2oc3ccccc3c2c1	-	.	.	.
c1coc(-c2nnc(-c3ccco3)nn2)c1	-	-	14.1µM	?
O=C1C2C3C=CC(CNS(=O)(=O)c4ccccc4)(O3)C2C(=O)N1c1ccc(Cl)cc1 (stereo not drawn)	-	-	3.16µM	-
CCc1ccc(CN(Cc2ccco2)c2cnc(S(C)(=O)=O)nc2C(=O)Nc2ccc(C)c(Cl)c2)cc1	.	-	.	.
CCN(CC(=O)Nc1ccc(OC)cc1)C(=O)c1ccc2c(c1)NC(=O)C(C)S2 (stereo not drawn)	.	28.2µM	-	.
CCOc1ccc(-n2c(C)cc(C(=O)CCl)c2C)cc1	.	-	?	-
NNC(=O)c1sc2nc(N3CCOCC3)c3c(c2c1N)CCCC3	-	-	-	-

Assay outcomes: PubChem BioAssay, National Center for Advancing Translational Sciences (NCATS)
